# AHR activator: human AHR activation; P35869; AHR-responsive luciferase reporter cells, luminescence; activation, % at 5 µM; 320,000 compounds, 2.5% hits; AID 2796; in the data active = activation above about 47%;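 also: 0% = vehicle wells and 100% = reference agonist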
# proKLK7 act: activators of human kallikrein-7 zymogen; purified proKLK7, EDANS-DABCYL substrate fluorescence; 100% is mature enzyme control, 0% vehicle; activation, % at 7 µM; P49862; 370,000 compounds, 0.9% hits;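 active = activation above the mean of all tested compounds plus 3 SD, computed per campaign excluding outliers beyond control limits, cut at about 13% in these data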
# Target sequence (P49862 whole entry, looked up): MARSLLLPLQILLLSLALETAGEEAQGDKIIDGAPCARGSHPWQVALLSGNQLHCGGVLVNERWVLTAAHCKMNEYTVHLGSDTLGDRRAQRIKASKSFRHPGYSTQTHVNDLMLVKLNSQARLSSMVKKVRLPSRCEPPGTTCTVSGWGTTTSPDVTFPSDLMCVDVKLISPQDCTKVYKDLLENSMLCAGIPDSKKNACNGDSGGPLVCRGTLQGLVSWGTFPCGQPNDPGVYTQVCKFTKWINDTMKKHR
# rCAG binder: binds r(CAG) RNA repeats; r(CAG) RNA repeat, TO-PRO-1 dye displacement fluorescence; inhibition, % at 3 µM; 370,000 compounds, 1.3% hits;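 active = inhibition above the plate cutoff, the mean of all test compounds on that plate plus 3 SD, cut at about 35% in these data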;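 also: 0% = DMSO alone and 100% = 100 µM mitoxantrone as full dye displacement; higher means more dye released from RNA so lower well fluorescence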
# NR3A LBD binder: modulators (binders) of human NR3A ligand-binding domain; NR3A LBD differential scanning fluorimetry, Tm shift; 0% = protein alone, 100% = glycine-bound protein; Tm shift relative to glycine control, % at 25 µM; 340,000 compounds, 2.5% hits; AID 1259313;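 active = melting temperature shift of at least 10% of the positive control shift, at one fixed dose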
# ADAM10 inh: ADAM10 inhibition, QFRET primary screen; O14672; recombinant ADAM10, EDANS/DABCYL FRET peptide cleavage, 3 h; inhibition, % at 7 µM; 370,000 compounds, 0.62% hits; AID 720582;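 active = inhibition above a per-campaign cutoff equal to the mean of compounds falling between control-based bounds plus 3 SD, cut at about 20% in these data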;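 also: 0% = DMSO wells while the 100% control is not disclosed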
# ADAM17 inh: inhibits human ADAM17 | P78536 | recombinant ADAM17, EDANS/DABCYL FRET peptide cleavage | inhibition, % at 6.95 µM | 370,000 compounds, 0.83% hits | AID 720648;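 active = inhibition above the mean of compounds lying between control limits plus 3 SD, set per campaign, cut at about 8.5% in these data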;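 also: 0% = DMSO-only wells as the low control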
# * hit, by the source's call; nt = not tested or not shown. A selection: hits, their analogues and other compounds. The true share with any hit is near 7%.
SMILES,AHR activator,proKLK7 act,rCAG binder,NR3A LBD binder,ADAM10 inh,ADAM17 inh
Brc1ccc2ncc(Br)cc2c1,0.8,0.4,0.3,0.3,1.2,-2.2
Cc1[nH]c2c(C)cccc2c1CCNS(=O)(=O)c1cccc([N+](=O)[O-])c1,8.2,0.0,6.4,30.2*,6.7,-2.8
O=[N+]([O-])c1ccc(/C=N/Nc2ccnc3cc(Cl)ccc23)o1,17.4,-0.1,25.7,17.5*,-0.3,-3.4
COc1ccccc1NC(=S)N(Cc1ccco1)Cc1cc2cc(C)ccc2[nH]c1=O,71.1*,-0.4,2.8,-4.3,-5.3,-6.5
Cc1nc(NC(N)=S)sc1C(=O)Nc1ccccc1,105.3*,0.6,8.0,-7.4,1.2,2.2
Cc1cc(OC(F)F)ccc1NC(=O)Nc1ccc2c(c1)OCO2,65.7*,0.1,-3.1,-11.5,-6.8,-6.9
CC(=O)c1c(C)nc(-c2ccccc2)nc1N,76.9*,-0.1,-1.1,-1.0,-6.4,-2.2
COc1ccc(NC(=O)Cn2nnc(C(=O)NCc3ccc(C)cc3)c2N)cc1OC,5.7,0.2,-0.7,2.9,5.0,0.6
O=c1cc(-c2ccc(F)cc2)oc2ccccc12,70.7*,0.3,0.6,0.9,-5.5,-3.1
CC1=C(C#N)c2nc(N)c(C#N)c(C)c2/C1=C\c1ccc(OCC(=O)O)c(Cl)c1,7.3,1.5,47.0*,-1.3,-66.4,-25.8
Cc1[nH]c2ccccc2c1/C=N/NC(=O)C1CC1(c1ccccc1)c1ccccc1 (stereo not drawn),13.4,-1.8,18.5,12.0*,17.5,5.6
COc1cc(NC(=O)c2cccc(F)c2)ccc1NC(=O)c1cc2ccccc2o1,4.1,-8.6,3.2,36.0*,-0.9,-4.6
C=CCN1[C@@H](C)[C@H](c2ccccc2)Oc2cccc(N3CCCC3)c2S1(=O)=O,nt,-0.2,3.8,nt,-8.8,-2.7
c1ccc(Cn2nnnc2C(c2cccs2)N2CCc3ccccc3C2)cc1 (stereo not drawn),1.3,nt,nt,15.7*,nt,nt
Cc1ccccc1NCC(=O)N/N=C/c1c(C)c(C(=O)c2ccc(Cl)cc2)n2ccccc12,41.3,0.4,1.9,12.1*,0.9,-0.8
Cc1c(C(=O)OCC(=O)Nc2cccc(S(N)(=O)=O)c2)oc2c1ccc1ccccc12,6.1,-3.5,31.2,14.7*,-100.3,-39.0
CCCOc1ccc(N2C(=O)CC(N(Cc3ccccc3)N=O)C2=O)cc1 (stereo not drawn),0.9,0.0,1.4,1.2,-7.0,2.0
COc1ccc(NC(=S)NNC(=O)CNc2ccc(Cl)cc2)cc1,3.8,0.3,3.3,11.8*,2.5,0.6
CCN(C[C@H]1N[C@@](C)(C(=O)OC)[C@H]2C(=O)N(C)C(=O)[C@@H]12)C(=O)COc1ccccc1,1.9,-0.5,-1.6,3.0,-7.8,-4.5
COc1cc(NC(=O)C2CCCN(S(=O)(=O)c3cccc4cccnc34)C2)cc(OC)c1 (stereo not drawn),nt,-0.3,5.2,nt,1.7,2.2
CCc1cccc(C)c1NC(=O)Nc1ccc2c(c1)OCO2,26.9,0.6,-1.9,-4.9,-5.8,-7.0
O=[N+]([O-])c1cc(-c2ccccc2)cc([N+](=O)[O-])c1O,nt,-0.8,11.4,-7.3,-17.7,-3.8
COc1ccc2[nH]c(=O)c(CN(Cc3cccs3)C(=S)Nc3cccc(C)c3)cc2c1,21.9,0.1,4.8,10.3*,-39.1,-9.4
C[C@@H]1C(=O)N2N=Cc3cc4ccccc4cc3[C@H]2N2N=Cc3cc4ccccc4cc3[C@@H]12,nt,-0.6,8.0,nt,-10.1,-5.3
CC1CCC2(CC1)CCC2NCc1ccc(Cl)c(Cl)c1 (stereo not drawn),nt,nt,nt,nt,-3.8,-5.4
SMILES,AHR activator,proKLK7 act,rCAG binder,NR3A LBD binder,ADAM10 inh,ADAM17 inh
COC(=O)[C@@]12C[C@@H](CC(=O)N3CCC(c4ccccc4)CC3)C(=O)N(Cc3cccc4ccccc34)C1=CCC(C)(C)C2,nt,0.1,9.8,nt,-9.6,-3.9
COc1c(C(C)(C)C)cc(S(=O)(=O)N2c3ccccc3C[C@H]2C)cc1C(C)(C)C,nt,nt,nt,nt,5.6,0.2
Nc1nn(-c2ccccc2)c(N)c1N=Nc1cccc(F)c1,1.4,0.1,1.4,10.8*,8.5,-2.4
CC(=O)c1ccccc1C(=O)N1CCCC(C(=O)c2ccc(C(F)(F)F)cc2)C1 (stereo not drawn),4.5,0.9,-9.8,0.8,-2.8,-0.5
COc1ccc(CN2CN3Cc4cc(OC)ccc4C3CS2(=O)=O)cc1 (stereo not drawn),nt,-1.1,5.2,nt,-15.5,-8.7
CCn1c(=NC(=O)CS(=O)(=O)c2ccc(C)cc2)sc2cccc(OC)c21,-4.2,-1.2,1.2,3.2,-9.8,-5.7
CC[C@]12c3[nH]c4ccccc4c3CCN1C(=O)C(CC(=O)NCCc1ccccn1)C[C@@H]2C(=O)N1CCN(C(=O)C2CC2)CC1 (stereo partly drawn),1.5,0.1,0.2,-0.2,-18.3,-7.1
CSc1ccc(-c2csc(N3CCC(C(N)=O)CC3)n2)cc1,nt,nt,nt,nt,-25.7,-6.5
COc1ccc2nc(NC(=O)c3ccc(NC(=O)C4CCCO4)cc3)sc2c1 (stereo not drawn),14.5,1.2,3.6,20.1*,-1.4,0.3
O=C(Nc1nc2ncccn2c1-c1ccc(F)cc1)c1ccc(F)cc1,nt,4.4,-1.0,nt,-193.6,-56.2
Cc1noc(C)c1C(=O)NC1=NCCS1,-2.5,-0.1,-2.1,-0.7,-7.4,-0.3
CC(=O)c1ccc(N2CCN(S(=O)(=O)c3cc4[nH]c(=O)c(=O)[nH]c4cc3C)CC2)cc1,47.1*,0.3,13.2,-6.1,-39.0,-8.2
c1ccc(COCCc2cn(Cc3ccccc3)c3ccccc23)cc1,nt,0.3,2.3,nt,-8.0,-4.6
CN(C)c1nc2sc3c(c2c(=O)n1C)CC(C)(C)OC3,7.7,0.4,-3.0,0.7,-7.4,-7.7
CCCC1C2C(=O)N(c3ccccc3OC)C(=O)C2ON1c1ccccc1 (stereo not drawn),1.3,-0.3,3.6,20.1*,6.3,1.8
Cc1ccc(Nc2nc(-c3ccc(O)c(O)c3)cs2)nc1,nt,-0.2,28.0,42.6*,7.0,-0.6
Cn1c(/C(C#N)=C(\O)c2ccc(Cl)s2)nc2ccccc21,64.9*,-0.2,2.5,0.9,3.0,2.8
Cc1ccc(C(=O)Nc2ccc(Cl)cn2)cc1S(=O)(=O)N1CCOCC1,9.7,0.5,3.1,18.7*,5.0,4.0
CCCCCCOc1ccc(OCC(O)CN2C(=O)NC(C)(C)C2=O)cc1 (stereo not drawn),3.7,-0.3,-7.9,13.7*,6.1,-3.9
COc1cccc(C(=O)NC2CCN(CC(=O)Nc3cccc(C)c3C)CC2)c1,-0.3,0.3,-6.0,0.4,-6.0,-1.1
CCOc1ccc(CCNC(=O)c2cc3sccc3n2Cc2cccc(C)c2)cc1OCC,nt,nt,nt,nt,-7.5,-5.3
COc1ccccc1CCNC(=O)c1nccnc1C(=O)O,1.6,nt,nt,-0.7,nt,nt
